Test results reported in the supplement of paper PMC6555819.

How the values were obtained:
Assay in all cases: PBM binding z-score (relative to random genomic background probes); higher = stronger binding; sequences stand for … in GC…GCGATTGACAGCGTAGAATGAAGG
[1] = tested on: FXR:RXRa (NR concentration 270 nM, RXRa partner concentration 90 nM)
Method in brief: (§1)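 Scanned fluorescence from custom Agilent 4×180K protein-binding microarrays was regression-normalized. Binding z-scores use random background probes as reference. Ligand-free nuclear receptor dimers were incubated on the arrays for 1 h and detected with antibodies against each partner (one per run).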

[2] = tested on: LXRa:RXRa (NR concentration 270 nM, RXRa partner concentration 90 nM)
Method in brief: as §1

[3] = tested on: LXRa homodimer (NR concentration 270 nM)
Method in brief: as §1

[4] = tested on: LXRb:RXRa (NR concentration 270 nM, RXRa partner concentration 90 nM)
Method in brief: as §1

[5] = tested on: LXRb homodimer (NR concentration 270 nM)
Method in brief: as §1

[6] = tested on: PPARa:RXRa (NR concentration 270 nM, RXRa partner concentration 90 nM)
Method in brief: as §1

[7] = tested on: PPARg:RXRa (NR concentration 180 nM, RXRa partner concentration 90 nM)
Method in brief: as §1

[8] = tested on: PPARg:RXRa 270nM:90nM, anti-RXR (NR concentration 270 nM, RXRa partner concentration 90 nM)
Method in brief: as §1

[9] = tested on: PPARg:RXRa 30nM:10nM, anti-RXR (NR concentration 30 nM, RXRa partner concentration 10 nM)
Method in brief: as §1

[10] = tested on: PPARg:RXRa 90nM:30nM, anti-RXR (NR concentration 90 nM, RXRa partner concentration 30 nM)
Method in brief: as §1

[11] = tested on: PPARg:RXRa DBDmut IVT, anti-RXR (DBD mutation: RXRa K156A/R161A, NR concentration 270 nM, RXRa partner concentration 90 nM)
Method in brief: as §1

[12] = tested on: PPARg:RXRa IVT, anti-PPARg (NR concentration 270 nM, RXRa partner concentration 90 nM)
Method in brief: as §1

[13] = tested on: PPARg DBDmut:RXRa IVT, anti-PPARg (DBD mutation: PPARg1 K132A/R137A, NR concentration 270 nM, RXRa partner concentration 90 nM)
Method in brief: as §1

[14] = tested on: PPARg DBDmut IVT, anti-PPARg (DBD mutation: PPARg1 K132A/R137A, NR concentration 270 nM)
Method in brief: as §1

[15] = tested on: PPARg homodimer (NR concentration 180 nM)
Method in brief: as §1

[16] = tested on: PXR:RXRa (NR concentration 270 nM, RXRa partner concentration 90 nM)
Method in brief: as §1

[17] = tested on: PXR homodimer (NR concentration 270 nM)
Method in brief: as §1

[18] = tested on: RARa:RXR (NR concentration 270 nM, RXRa partner concentration 90 nM)
Method in brief: as §1

[19] = tested on: RARa homodimer (NR concentration 270 nM)
Method in brief: as §1

[20] = tested on: RARb:RXRa (NR concentration 270 nM, RXRa partner concentration 90 nM)
Method in brief: as §1

| Sequence | PBM binding z-score [1] | PBM binding z-score [2] | PBM binding z-score [3] | PBM binding z-score [4] | PBM binding z-score [5] | PBM binding z-score [6] | PBM binding z-score [7] | PBM binding z-score [8] | PBM binding z-score [9] | PBM binding z-score [10] | PBM binding z-score [11] | PBM binding z-score [12] | PBM binding z-score [13] | PBM binding z-score [14] | PBM binding z-score [15] | PBM binding z-score [16] | PBM binding z-score [17] | PBM binding z-score [18] | PBM binding z-score [19] | PBM binding z-score [20] |
| --- | --- | --- | --- | --- | --- | --- | --- | --- | --- | --- | --- | --- | --- | --- | --- | --- | --- | --- | --- | --- |
| TCTTTTAGATCAACAGGAGGTTAAGAAAGATCGA | 1.27 | 1.43 | 0.248 | 1.57 | 0.898 | 1.55 | 0.2 | 2.27 | 3.57 | 3.17 | 2.11 | 0.854 | 1.33 | 1.69 | 0.914 | 1.3 | 0.393 | 1.6 | 0.513 | 0.952 |
| AATACAGGGTCACTAGGCCAGGGTAGGTACGAAT | 5.78 | 4.57 | 1.02 | 3.79 | 0.895 | 5.76 | 7.68 | 6.2 | 3.37 | 5.35 | 3.28 | 6 | 2.53 | 1.9 | 2.35 | 3.05 | 0.325 | 3.76 | 1.02 | 4.23 |
| TCTAGTTGGTCAGAGGTCACACACTCGAAATGCG | 4.94 | 4.85 | 3.21 | 4.9 | 1.13 | 5.55 | 9.31 | 8.56 | 7.99 | 9.17 | 2.47 | 4.96 | 1.28 | 0.861 | 4.45 | 5.4 | 1.74 | 5.99 | 1.84 | 4.49 |
| ACTACCAGGCCAAGTTTGGGTCACTCAAACAAAG | 0.642 | 0.276 | 0.197 | 1.05 | 0.0374 | 1.58 | 0.43 | 0.598 | -0.29 | 0.255 | 1.12 | 2.04 | 0.0556 | -0.292 | 0.797 | 0.921 | 0.121 | 1.45 | 0.491 | 2 |
| AATACAGGGTTACTAGGCCAGAGTAGGTACGAAT | 0.737 | 1.26 | 0.201 | 1.17 | 0.122 | 3.39 | 4.79 | 4.22 | 1.52 | 3.29 | 2.82 | 4.59 | 1.84 | 1.12 | 1.19 | 0.457 | 0.173 | 0.852 | 0.718 | 1.38 |
| ACAGACGGGTGATGAAGGTAACTCAGGCTATCAT | -0.328 | -0.456 | -0.165 | -0.422 | -0.384 | -0.198 | 0.613 | -0.161 | 0.108 | -0.458 | -0.229 | 0.424 | 0.246 | -0.242 | -0.329 | -0.323 | -0.116 | -0.078 | -0.0586 | -0.204 |
| CAAACTAGGTCAAGAGGCCAAAGTCCGCTTCCCG | 3.54 | 2.84 | 0.509 | 1.81 | -0.0945 | 4.7 | 7.87 | 6.59 | 4.48 | 6.47 | 8.03 | 8.06 | 1.13 | 0.602 | 1.8 | 1.56 | 0.34 | 2.68 | 0.79 | 3.93 |
| TTACCAAGGTGAAGGTCGTTGAGCCCTCTGTAGA | 1.3 | 1.24 | -0.339 | 0.883 | -1.13 | 2.65 | 2.83 | 4.43 | 2.31 | 3.92 | 1.99 | 3.36 | -0.0104 | -0.329 | 0.702 | 1.16 | -0.0928 | 1.57 | -0.872 | 2.07 |
